Assay results from PubChem BioAssay (NCATS).
Values joined by “and” are separate entries in the source; they are usually repeats but may differ in a detail not shown here. Identical values can stand only once. Records with an inconclusive call do not appear. Active and inactive are the calls of the source. Unless noted, calls follow the shape of the full dose curve.

Tests used:
[1] = qHTS for Inhibitors of the Functional Ribonucleoprotein Complex (vRNP) of Lassa (LASV) Arenavirus: LASV Primary Screen - GLuc reporter signal (AID 1347082; calls by dose curve; tested in HEK293 reporter line; also: nearly all actives have a fitted effect of over 60% in size; also: potency is read from the fitted curve at half-maximal effect; as to activity change, negative = inhibition: % is scaled to controls: 0 for no effect and ±100 for the full control effect)
[2] = qHTS for Inhibitors of the Functional Ribonucleoprotein Complex (vRNP) of Lymphocytic Choriomeningitis Arenaviruses (LCMV): Viability assay - alamar blue signal for LCMV Primary Screen (AID 1347085; calls by dose curve; tested in HEK293 reporter line; also: nearly all actives have a fitted effect of over 80% in size; also: potency is read from the fitted curve at half-maximal effect)
[3] = target: Nucleoprotein (Lymphocytic choriomeningitis virus (strain Armstrong)) (UniProt P09992); test: qHTS for Inhibitors of the Functional Ribonucleoprotein Complex (vRNP) of Lymphocytic Choriomeningitis Arenaviruses (LCMV): LCMV Primary Screen - GLuc reporter signal (AID 1347086); also: nearly all actives have a fitted effect of over 70% in size; also: potency is read from the fitted curve at half-maximal effect
Sequence of Nucleoprotein (Lymphocytic choriomeningitis virus (strain Armstrong)) (P09992 whole entry, looked up): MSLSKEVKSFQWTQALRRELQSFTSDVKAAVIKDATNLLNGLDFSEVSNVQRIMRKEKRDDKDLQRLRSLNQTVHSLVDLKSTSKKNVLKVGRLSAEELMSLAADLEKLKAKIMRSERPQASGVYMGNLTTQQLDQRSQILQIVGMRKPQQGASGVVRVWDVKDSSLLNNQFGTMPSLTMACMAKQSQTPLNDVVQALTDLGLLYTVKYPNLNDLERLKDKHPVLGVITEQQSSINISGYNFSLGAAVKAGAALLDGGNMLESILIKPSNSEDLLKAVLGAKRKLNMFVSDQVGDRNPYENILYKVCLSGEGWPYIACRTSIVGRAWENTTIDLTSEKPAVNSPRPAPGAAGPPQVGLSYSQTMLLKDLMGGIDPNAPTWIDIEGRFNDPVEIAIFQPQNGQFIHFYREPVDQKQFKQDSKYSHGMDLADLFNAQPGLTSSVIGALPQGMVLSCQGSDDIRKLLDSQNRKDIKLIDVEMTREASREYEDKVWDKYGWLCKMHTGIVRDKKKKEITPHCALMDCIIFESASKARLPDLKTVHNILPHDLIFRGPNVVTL

[4] = Cytotoxicity counterscreen for inhibitors of SARS-CoV-2 cell entry (AID 1645845); also: nearly all actives have a fitted effect of over 50% in size
In short: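 HEK293-ACE2 cells (Expi293F stably expressing human ACE2) seeded overnight, then compound for 1 h plus 48 h at 37C. Viability as ATP content by luminescence; normalized to wells with cells and media-only wells.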

[5] = Primary qHTS to identify inhibitors of SARS-CoV-2 cell entry (AID 1645846); details: activity change, negative = inhibition: at 57.1 µM (top of the series) unless noted; also: nearly all actives have a fitted effect of over 45% in size; also: potency is read from the fitted curve at half-maximal effect
In short: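 Inhibition of spike-mediated entry was scored in human ACE2-transfected Expi293F cells. Particles were MLV-pseudotyped with Wuhan-Hu-1 S carrying a 19-aa C-terminal deletion; signal was luciferase after two days, scaled between spike PP and fusion-protein-free PP.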

[6] = target: Alpha-galactosidase (Coffea arabica) (UniProt Q42656); test: Counterscreen for Glucocerebrosidase Inhibitors: qHTS Assay for Coffee Bean alpha-Galactosidase at pH 4.5 (AID 957; active = well fitted curve in the direction sought with a large enough effect; an effect the other way counts as inactive or inconclusive;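 also: plate controls were enzyme alone for no effect and no enzyme for full effect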)
Sequence of Alpha-galactosidase (Coffea arabica) (Q42656 whole entry, looked up): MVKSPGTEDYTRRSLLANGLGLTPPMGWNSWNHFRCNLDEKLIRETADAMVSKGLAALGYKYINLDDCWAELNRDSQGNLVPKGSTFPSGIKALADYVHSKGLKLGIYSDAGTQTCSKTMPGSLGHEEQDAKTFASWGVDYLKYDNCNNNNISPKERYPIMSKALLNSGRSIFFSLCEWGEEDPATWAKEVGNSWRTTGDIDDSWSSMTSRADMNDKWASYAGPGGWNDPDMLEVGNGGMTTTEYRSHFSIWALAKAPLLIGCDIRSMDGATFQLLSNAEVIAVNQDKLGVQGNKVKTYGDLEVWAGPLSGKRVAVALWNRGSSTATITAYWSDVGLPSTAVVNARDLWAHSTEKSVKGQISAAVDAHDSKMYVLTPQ
In short: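 AC50 values derive from Hill-equation modeling of concentration-response data, normalized to no-enzyme and full-activity controls. The pH 4.5 citrate assay used 2 nM coffee bean enzyme and 80 uM fluorogenic substrate for 20 min.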

[7] = target: Alpha-galactosidase (Coffea arabica) (UniProt Q42656); test: Counterscreen for Glucocerebrosidase Inhibitors: qHTS Assay for Coffee Bean alpha-Galactosidase at pH 5.9 (AID 998; active = well fitted curve in the direction sought with a large enough effect; an effect the other way counts as inactive or inconclusive;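 also: plate controls were uninhibited enzyme for no effect and no-enzyme basal signal for full effect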)
In short: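 Green coffee bean enzyme (2 nM) with 4-methylumbelliferyl alpha-D-galactopyranoside (80 uM) in 50 mM citric acid, 0.005% Tween-20, pH 5.9, 20 min at room temperature; compounds 0.7 nM–77 uM. Stopped at pH 10, fluorescence Ex365/Em440; Hill-fit AC50.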

[8] = Validation screen for inhibitors of Lassa infection (AID 463096); also: % is scaled to controls: 0 for no effect and ±100 for the full control effect
[9] = Inducers of the Endoplasmic Reticulum Stress Response (ERSR) in human glioma: Validation (AID 504836; active = well fitted curve in the direction sought with a large enough effect; an effect the other way counts as inactive or inconclusive; also: 0% is about no effect)
In short: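 Stably transfected U87-MG glioma cells carrying a GRP78-based luciferase sensor; 16 h compound incubation. Luminescence end-point read 10 min after Bright-Glo addition at room temperature.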

[10] = target: Bile acid receptor (Homo sapiens) (UniProt Q96RI1); test: qHTS assay for small molecule agonists of farnesoid X receptor signaling (AID 588527); details: HEK293T FXR-UAS-bla, beta-lactamase ratio, 16 h; activation: stronger effect = higher value;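 also: 0% = vehicle basal and 100% = reference agonist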
Sequence of Bile acid receptor (Homo sapiens) (Q96RI1 whole entry, looked up): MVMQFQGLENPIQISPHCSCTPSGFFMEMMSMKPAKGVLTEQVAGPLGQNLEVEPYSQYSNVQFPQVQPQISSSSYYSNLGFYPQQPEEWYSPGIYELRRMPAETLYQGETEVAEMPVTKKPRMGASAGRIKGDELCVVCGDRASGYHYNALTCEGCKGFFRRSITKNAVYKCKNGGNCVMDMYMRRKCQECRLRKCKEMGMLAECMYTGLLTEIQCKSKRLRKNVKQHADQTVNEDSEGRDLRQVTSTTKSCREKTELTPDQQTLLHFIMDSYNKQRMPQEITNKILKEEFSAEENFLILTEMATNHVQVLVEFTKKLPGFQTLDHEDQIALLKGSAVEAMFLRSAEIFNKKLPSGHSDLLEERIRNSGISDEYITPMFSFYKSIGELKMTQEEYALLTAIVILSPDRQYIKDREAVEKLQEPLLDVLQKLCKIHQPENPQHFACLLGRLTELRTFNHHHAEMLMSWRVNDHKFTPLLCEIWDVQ
In short: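 Read-out: beta-lactamase reporter fluorescence with CCF4 substrate in GeneBLAzer FXR-UAS-bla HEK293T cells, after 16 h compound exposure at 37 C. Response scaled between DMSO basal (0%) and chenodeoxycholic acid at 100 uM (100%).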

[11] = target: Peroxisome proliferator-activated receptor delta (Homo sapiens) (UniProt Q03181); test: qHTS assay for small molecule agonists of peroxisome proliferator-activated receptor delta signaling (AID 588534);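 also: 0% = DMSO basal wells and 100% = positive control agonist at 10 µM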
Sequence of Peroxisome proliferator-activated receptor delta (Homo sapiens) (Q03181 whole entry, looked up): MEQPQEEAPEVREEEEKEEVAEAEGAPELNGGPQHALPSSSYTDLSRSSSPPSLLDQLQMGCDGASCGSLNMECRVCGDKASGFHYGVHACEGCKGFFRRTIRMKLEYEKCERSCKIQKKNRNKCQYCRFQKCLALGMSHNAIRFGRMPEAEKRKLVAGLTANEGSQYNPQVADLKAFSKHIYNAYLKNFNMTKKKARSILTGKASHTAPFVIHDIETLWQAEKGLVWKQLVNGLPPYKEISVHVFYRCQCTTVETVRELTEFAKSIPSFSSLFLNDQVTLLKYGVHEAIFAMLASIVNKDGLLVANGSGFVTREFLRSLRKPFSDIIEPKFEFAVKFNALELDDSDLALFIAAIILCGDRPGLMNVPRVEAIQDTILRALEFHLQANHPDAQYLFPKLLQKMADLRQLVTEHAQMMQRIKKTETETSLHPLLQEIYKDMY
In short: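 Reporter cells were plated and held 5 hrs at 37 C before compounds were added. After 18 hrs at 37 C, CCF4 dye was loaded for 2 hrs at RT and fluorescence measured.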

[12] = Primary qHTS for inhibitors of SARS-S pseudo-typed particle cell entry (AID 1479145); also: nearly all actives have a fitted effect of over 45% in size
[13] = Primary qHTS for Huh7 cytotoxicity: counterscreen for inhibitors of MERS-S pseudotyped particle cell entry (AID 1479147); details: outcome: dose series up to 57.1 µM unless noted; also: % is scaled to controls: 0 for no effect and ±100 for the full control effect
[14] = Primary qHTS for Vero E6 cytotoxicity: counterscreen for inhibitors of SARS-S pseudo-typed particle cell entry (AID 1479150); details: outcome: dose series up to 57.1 µM unless noted; also: % is scaled to controls: 0 for no effect and ±100 for the full control effect
[15] = qHTS profiling of the MIPE4 collection as inhibitors of Plasmodium falciparum (3D7) proliferation (AID 743344; call rule not given here;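 also: scaled between DMSO vehicle wells and 0.29 µM artemisinin as full inhibition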); details: P. falciparum 3D7 in erythrocytes, SYBR Green DNA fluorescence, 72 h; at 28.5 µM (top of the series) unless noted
In short: (§1)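 Erythrocytes infected with P. falciparum (0.3% parasitemia, 2.5% hematocrit) incubated with compounds 72 h at 37 C, 5% CO2. Lysis with saponin/Triton buffer containing SYBR Green I, overnight at room temperature in the dark; DNA fluorescence (485/535 nm) normalised to 0.29 uM artemisinin and DMSO.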

[16] = qHTS profiling of the MIPE4 collection as inhibitors of Plasmodium falciparum (DD2) proliferation (AID 743345; call rule not given here); details: P. falciparum Dd2 in erythrocytes, SYBR Green DNA, 72 h; at 28.5 µM (top of the series) unless noted
In short: as §1

[17] = qHTS profiling of the MIPE4 collection as inhibitors of Plasmodium falciparum (DD2) proliferation (Rep 2) (AID 743346; call rule not given here); details: P. falciparum Dd2 in erythrocytes, SYBR Green DNA, 72 h; at 28.5 µM (top of the series) unless noted
In short: as §1

[18] = qHTS profiling of the MIPE4 collection as inhibitors of Plasmodium falciparum (HB3) proliferation (AID 743347; call rule not given here;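 also: plate controls were DMSO vehicle wells for no effect and artemisinin wells for full effect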); details: P. falciparum HB3 in erythrocytes, SYBR Green DNA, 72 h; at 28.5 µM (top of the series) unless noted
In short: as §1

[19] = qHTS for inhibitors of Rabies Virus screened against the NCATS CANVASS Library (AID 1347402); also: 0% is about no effect
[20] = Confirmatory qHTS to identify inhibitors of SARS-CoV-2 cell entry (AID 1645844); also: potency is read from the fitted curve at half-maximal effect; nearly all actives have a fitted effect of over 45% in size
In short: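 HEK293-ACE2 cells were pretreated 1 h with compound, then infected with MLV-based pseudoparticles bearing C-terminally truncated Wuhan-Hu-1 spike for 48 h at 37C; luciferase luminescence normalized to spike PP and bald PP wells.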

COc1cc(OC)c(NC(=O)Nc2cc(C)on2)cc1Cl
inactive: Potency [1] | Potency [2] | Potency [3] | Potency [4]
-15.8%: activity change, negative = inhibition [5]

O=c1c(-c2ccc(O)cc2)coc2cc(O)ccc12
inactive: outcome [6] | outcome [7] | Potency [8] | outcome [9] | activation [10] 2% and 3.27% | Potency [11] | Potency [1] | Potency [2] | Potency [3] | Potency [4] | Potency [5]

COc1cc2c(Nc3ccc(Cl)c(Cl)c3F)ncnc2cc1OCC1C[C@@H]2CN(C)C[C@H]2C1
active: Potency [1] 8.63 µM | Potency [2] 1.93 µM | Potency [3] 2.43 µM

C[C@]12CC[C@@H]3c4ccc(O)cc4CC[C@H]3[C@@H]1CC[C@@H]2O
inactive: outcome [6] | outcome [7] | Potency [8] | outcome [9] | Potency [11] | Potency [1] | Potency [2] | Potency [3] | Potency [12] | outcome [13] | outcome [14]

O=c1c(O)c(-c2ccccc2)oc2ccccc12
inactive: Potency [1] | Potency [2] | Potency [3]

CC(N[C@H]1CCCC[C@H]1NC(=O)c1ccc(Cl)cc1)c1cccc2ccccc12 (stereo not given in full)
79.2%: parasite growth remaining, % of DMSO control (lower = more inhibition) [16]
active: Potency [2] 3.43 µM | Potency [3] 4.85 µM | Potency [5] 28.2 µM
inactive: Potency [1] | Potency [4]
39.9%: growth, % of control [18]
31.1%: parasite growth, % of DMSO control [15]
64%: parasite growth, % of control (lower = inhibition) [17]

COc1c(O)cc(O)c2c(=O)cc(-c3ccccc3)oc12
inactive: Potency [1] | Potency [2] | Potency [3] | outcome [19]

C[C@@H]1C(=O)O[C@H]2[C@H](O)[C@@]34[C@H]5CC(C(C)(C)C)[C@]36[C@H](OC(=O)[C@H]6O)O[C@]4(C(=O)O5)[C@@]12O (stereo not given in full)
inactive: Potency [1] | Potency [2] | Potency [3]

Cn1c(=O)c(Oc2ccc(F)cc2F)cc2cnc(NC3CCOCC3)nc21
inactive: Potency [1] | Potency [2] | Potency [3] | Potency [4] | Potency [5]

CCN(CCO)CCCOc1ccc2c(Nc3cc(CC(=O)Nc4cccc(F)c4)[nH]n3)ncnc2c1
inactive: Potency [1] | Potency [2] | Potency [3] | Potency [4]
active: Potency [20] 681 nM
-58.3%: activity change, negative = inhibition [5]
